Experimental data published in the supplement of paper PMC6555819.

Assays:
Assay in all cases: PBM binding z-score (relative to random genomic background probes); higher = stronger binding; sequences stand for … in GC…GCGATTGACAGCGTAGAATGAAGG
[1] = test system: RARb homodimer (NR concentration 270 nM)
In short: (§1)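 Each nuclear receptor dimer, without ligand, was incubated for 1 h on custom Agilent 4×180K protein-binding microarrays. Binding was detected with antibodies against each partner (one per run), and scanned fluorescence was regression-normalized. The binding z-scores are referenced to random human genomic background probes.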

[2] = test system: RARg:RXRa (NR concentration 270 nM, RXRa partner concentration 90 nM)
In short: as §1

[3] = test system: RARg homodimer (NR concentration 270 nM)
In short: as §1

[4] = test system: RXRa DBDmut IVT, anti-RXR (DBD mutation: RXRa K156A/R161A, NR concentration 90 nM)
In short: as §1

[5] = test system: RXRa homodimer (NR concentration 180 nM)
In short: as §1

[6] = test system: THRa:RXRa (NR concentration 90 nM, RXRa partner concentration 90 nM)
In short: as §1

[7] = test system: THRa homodimer (NR concentration 90 nM)
In short: as §1

[8] = test system: VDR homodimer (NR concentration 270 nM)
In short: as §1

Sequence | PBM binding z-score [1] | PBM binding z-score [2] | PBM binding z-score [3] | PBM binding z-score [4] | PBM binding z-score [5] | PBM binding z-score [6] | PBM binding z-score [7] | PBM binding z-score [8]
CCTACTGGTCCATCAGGTCATTGATATCAACGTT | 2.5 | 1.6 | 1.47 | 1.04 | 1.28 | 3.41 | 3.29 | 2.02
CCTAGTTGGTCTGGAGGTCACACACCGGATATGA | 4.22 | 4.49 | 3.84 | 0.895 | 4.63 | 3.67 | 2.69 | 2.97
AGAATGAGGTTATTAAGATCCGGGAATTGCGGTC | 0.644 | 0.904 | 0.682 | 1.93 | 1.68 | 2.29 | 0.695 | 0.784
GCTATTAGTTGAAAGGGCAACCGAATGATTCTCG | 2.09 | 1.26 | 1.37 | 0.972 | 1.21 | 0.664 | -0.209 | 0.624
CCTAGTTGGTCAGCAGGTCACACACCGGATATGA | 3.43 | 3.52 | 3.44 | 0.217 | 3.16 | 2.77 | 1.35 | 1.05
ACTCGGAGGACAAAGGTCAGATCTACGCCAGTGA | 4.47 | 5.88 | 5.52 | 1.38 | 4.78 | 3.36 | 0.695 | 1.27
TAGCCTAGGTCATTGGGCGAGTATAGTACGCATC | 2.6 | 3.77 | 4.01 | 1.2 | 2.88 | 2.72 | 0.571 | 1.08
CCAGATAGGTGAAAGGTAACTCAGTCTGGTACGC | 1.04 | 1.53 | 0.944 | 0.181 | 2.46 | 0.97 | 0.0815 | 0.348
TCATATAGGTAAATGCTAGGTGAACGTCCGATCT | 0.575 | 0.645 | 0.417 | 1.4 | 0.952 | 1.56 | 0.84 | 0.0802
GCTAGCAGGCCATTTGGGTGACTCAATGACGGGC | -0.273 | -0.23 | 0.0183 | -0.541 | -0.076 | 0.189 | -0.653 | -0.481
CCTGCCAGGTCAATGGTCAGCTAAAGCAGCTCGC | 3.05 | 3.74 | 4.06 | 1.44 | 2.57 | 3.19 | 1.4 | 0.0635
CCTGCTAGGTCAATGGTCTGCTAAAGCAGCTCGC | 2.64 | 3.31 | 3.96 | 1.75 | 1.63 | 2.31 | 0.724 | -0.14
TCTCGGAGGACACGAAAGGTCAGAGCACGACATC | 4.5 | 5.01 | 5.15 | 1.04 | 4.09 | 3.67 | 1.29 | 1.49
GCTGCTGGGTCAACTGATGGTCAGCTAAAGCTCG | 3.36 | 5.04 | 4.22 | 1.22 | 3.13 | 2.41 | 0.228 | -0.125
CAAATTAGGTCACGAAAGGTCAAAGTCGAATGAC | 6.08 | 8.12 | 8.73 | 2.57 | 8.6 | 5.25 | 3.01 | 3.61
TCTATTAGTTGGAGGGCAACCGACGAGTCCGTTT | 1.31 | 0.442 | 0.781 | 1.47 | 0.834 | 0.528 | 0.592 | 1.86
CCTACCGGGCCAAAGGTCATTGATTCCAATGCTC | 4.57 | 5.86 | 4.58 | 0.593 | 6.64 | 3.68 | 1.12 | 2.38
CCATACGGGTCAAGGTTATAGCACGGGTGGTACG | 3.43 | 4.7 | 4.33 | 0.452 | 4.65 | 2.85 | 0.691 | 1.15
CAAACTAGGTCATTGACAGGACAGTGAATAGTAA | 2.83 | 4.74 | 4.67 | 2.28 | 2.89 | 2.91 | 1.01 | 1.51
GCGACTGGGGCAAAGCATGTTACCATAAGGTTGG | 0.192 | 0.235 | 0.278 | 0.0488 | 0.0784 | 0.269 | -0.43 | -0.625
CCGTACGGGTCACTCCAGGTTATAGCATCGGAGT | 3.26 | 4.74 | 4.74 | 1.62 | 5.04 | 5.05 | 0.303 | 1.37
CCTACTGGGCTATTCAGAGGTCATTGATCATATG | 3.63 | 3.55 | 2.52 | 1.07 | 3.56 | 3.16 | 1.28 | 3.02
GCATATAGGTAAGACAAGGTGAAAGTCCGATTGT | 0.617 | 0.376 | 0.405 | 0.267 | 0.545 | 3.81 | 0.676 | -0.12
ACTTACGGGTCAACGAGGTTATGGCACGCGTATA | 3.9 | 5.75 | 5.68 | 2.65 | 6.57 | 4.04 | 1.32 | 3.94
CAAACTAGGTCCAAGGTCAAAGTCGAGCCAACCA | 3.79 | 3.98 | 3.24 | 2.47 | 4.04 | 3.64 | 2.62 | 3.42
CCTACTGCGCCATCAGGTCATTGATATCAACGTT | 2.85 | 1.59 | 1.53 | 1.5 | 1.3 | 3.49 | 3.56 | 2.17
